From PubChem
LANA-H2A inh: blocks KSHV LANA binding to histone H2A/H2B | AID 2629 | Q9QR71 | inhibition, % (test concentration not listed) | cell-free LANA-H2A/H2B peptide, fluorescence polarization | 0.6% of 320,000 active; in the data active means inhibition mostly above about 10%, no sharp cut-off; inactive means mostly below about 6.7%
CR mimetic SO: lowers age-related superoxide in aged yeast cells; superoxide response (% of plate mean), % at 10 µM; 0.18% of 330,000 active; S. cerevisiae aged cells, superoxide DHE fluorescence; active compounds read low;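 active means superoxide response under a set limit, about three screen SD below normal, cut at about 65% in these data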;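 further: yeast aged for seven days with compound at 30 °C before DHE staining; 100% = average MFI of all compound-treated wells on the plate with controls excluded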
HIF activator: HIF pathway transcriptional activation; U2OS HRE-luciferase reporter, luminescence; normalized: DMSO 0%, desferrioxamine 100%; activation, % at 7.5 µM (by protocol); 0.32% of 300,000 active;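 active means mean activation of at least 10% of the iron chelator positive control signal, with at least half of replicates also reaching 10%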
HDAC3 inhib: inhibitors of human histone deacetylase 3 | O15379 | recombinant HDAC3, fluorogenic peptide/trypsin coupled, fluorescence | inhibition, % at 8.3 µM | 0.15% of 320,000 active | AID 2718; in the data active means inhibition above about 26%, passing the limit was not always enough
Target sequence (O15379 whole entry, looked up): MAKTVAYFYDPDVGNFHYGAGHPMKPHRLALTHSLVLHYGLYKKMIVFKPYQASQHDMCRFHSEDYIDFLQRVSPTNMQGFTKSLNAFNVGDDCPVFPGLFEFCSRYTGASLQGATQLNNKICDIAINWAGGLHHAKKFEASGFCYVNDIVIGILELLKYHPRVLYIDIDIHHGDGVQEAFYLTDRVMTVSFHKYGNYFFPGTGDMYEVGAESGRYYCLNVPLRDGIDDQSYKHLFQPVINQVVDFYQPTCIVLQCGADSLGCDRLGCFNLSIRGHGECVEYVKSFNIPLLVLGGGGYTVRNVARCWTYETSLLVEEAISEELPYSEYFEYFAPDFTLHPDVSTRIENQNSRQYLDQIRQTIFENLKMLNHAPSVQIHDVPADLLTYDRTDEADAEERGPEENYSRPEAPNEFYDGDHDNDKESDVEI
The depositor's hits bear a star; · = no result shown; + = active, no number. In the library only some 1.2% were active in any assay of this set; here they are far more common.

SMILES | LANA-H2A inh | CR mimetic SO | HIF activator | HDAC3 inhib
CCCN1CCC(NC(=O)Nc2ccc(Br)cc2)CC1 | 18* | 96 | 0 | 0
CCN(Cc1ccccc1)C(=O)Cn1cc(S(=O)(=O)NC)c(S(=O)(=O)NC)c1 | 1 | 90 | -1 | -3
O=C1C2C3C=CC(C2C(=O)N1CCCO)C1C2C(=O)N(CCCO)C(=O)C2C31 (stereo unspecified) | -3 | 116 | 1 | 1
Cc1cc(NC(c2cccnc2)c2ccc3cccnc3c2O)no1 (stereo unspecified) | 8 | 87 | 22* | -3
Cc1c(N(C)C)c(=O)n(-c2ccccc2)n1C | 42* | 112 | · | -9
CC1=NN2C(=N)/C(=C\c3cc(C)n(Cc4ccccc4)c3C)C(=O)N=C2S1 | -3 | 95 | 55* | 5
COc1ccc(CC(=O)Nc2cccc(-c3nnc(-c4ccccc4)o3)c2)cc1OC | · | · | 376* | ·
N#Cc1ccccc1S(=O)(=O)N1CCN(c2cnccn2)CC1 | -1 | 98 | 68* | -3
Cc1ccc(Nc2c(-c3ccccn3)nc3cc(C)ccn23)cc1 | -4 | 84 | 91* | 8
COc1cc2ccccc2cc1C(=O)Nc1ccc(Cc2ccncc2)cc1 | -3 | 107 | 5 | 6
Cc1ccc(S(=O)(=O)N[C@@H](C)C(=O)N2CCC(C(=O)N3CCC[C@H]3C(=O)O)CC2)cc1 | 7.6* | 105 | 0 | -3
Cc1ccccc1NS(=O)(=O)c1ccc(C(=O)NCC(c2ccco2)N2CCCCC2)cc1 (stereo unspecified) | -7 | 98 | 1 | -9
COC(=O)N=Nc1c(O)[nH]c2ccc(Br)cc12 | 1 | 89 | 1 | 2
CC(C(=O)N1CCCCC1)N(C)CC(=O)Nc1cccc(F)c1 (stereo unspecified) | 30* | 106 | · | 3
O=C(C[n+]1ccccc1)Nc1ccccc1[N+](=O)[O-] | 111* | 99 | -9 | 0
O=c1c2ccccc2nc(-c2ccco2)n1Cc1ccccc1 | 0 | 93 | 4 | 3
O=C(c1ccccc1)N1CCN(Cc2ccccc2)CC1 | 1 | 101 | 0 | 2
Cc1ccc(-c2nc3ccccc3nc2-c2ccccc2)cc1 | 0 | 104 | 2 | 3
Cc1cc(C(=O)NCC(=O)Nc2c(C)cccc2C)c(C)o1 | 167* | 98 | 0 | -2
O=C(Nc1ccnn1C1CCN(C(=O)CCc2ccc(F)cc2)CC1)C1CCOC1 (stereo unspecified) | 3 | 104 | 0 | 6
O=C(O/N=C(/c1ccccc1)c1ccncc1)c1ccc(F)cc1 | -3 | 108 | 0 | 31*
CN(C)S(=O)(=O)n1cnc(C(CCO)c2ncn(S(=O)(=O)N(C)C)c2CCCO)c1 (stereo unspecified) | 8 | 98 | · | 0
NS(=O)(=O)c1cccc(NC(=O)COc2ncnc3c2cnn3-c2ccccc2)c1 | 131* | 95 | 0 | -3
CC1CCN(Cc2c(C(=O)N/N=C/c3ccccc3O)nnn2-c2nonc2N)CC1 | -1 | 113 | 31* | -1
Cc1cc(C(=O)COC(=O)C23CC4CC(CC(O)(C4)C2)C3)c(C)n1C | 1 | 90 | · | 1
SMILES | LANA-H2A inh | CR mimetic SO | HIF activator | HDAC3 inhib
CC(C)NCCOCCOc1ccccc1F | 2 | 116 | 0 | -8
COc1ccccc1OCC(=O)N/N=C/c1c(O)ccc2ccccc12 | -8 | 90 | 18* | -1
CC(C)(C)OC(=O)C[C@H]1C/C=C\C[C@H](CC(=O)N[C@H](CO)Cc2ccccc2)C(=O)N[C@H](Cc2ccccc2)COC1=O | 83* | 102 | · | 3
Oc1ccccc1-c1nc(NC2CCCC2)c2ccccc2n1 | 0 | 102 | 0 | 14
COc1ccccc1NS(=O)(=O)/C=C/c1ccccc1 | · | 96 | 0 | ·
O=[N+]([O-])c1ccc(N/N=C/c2ccc[nH]2)cc1 | + | 84 | · | 18
N#CC(C#N)=Cc1c[nH]c(=O)c(C#N)c1Nc1ccccc1 | 3 | 91 | 0 | -157
CN(C(=O)c1ccc(NC(=O)Cc2cccc(NC(=O)C3CCN(C(=O)C4CCCC4)CC3)c2)cc1)C1CCCC1 | 2 | 112 | · | 9
Cc1ccc2nc3c(cc(C(=O)NCC4CCCO4)c(=N)n3CCCOC(C)C)c(=O)n2c1 (stereo unspecified) | 18* | 83 | · | ·
CC1CCCC(C)N1NC(=O)c1cccc(S(=O)(=O)N2CCc3ccccc32)c1 (stereo unspecified) | 0 | 97 | 0 | 4
